Results as given in PubChem BioAssay (NCATS).
Inconclusive results are not listed. Unmarked numbers belong to inactive results. The source made the active and inactive calls. Calls come from the whole dose curve; as a rule, active = well fitted inhibition curve with a large enough effect; inconclusive = small, poorly fitted or top-dose-only effect; inactive = no such curve, though single readings can be large or run the other way.

test system: Zika virus NS2B-NS3 protease (linked construct); assay: Primary screen NINDS Rhodamine qHTS for Zika virus inhibitors (AID 1347160); settings: purified NS2B-NS3 protease, Rhodamine110 substrate fluorescence; series mostly up to 57.1 µM; activity change, negative = inhibition: at the top concentration; note: nearly all actives have a fitted effect of over 55% in size
How it was run: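 Purified NS2B-NS3 protease with the NS2B hydrophilic domain joined by a flexible linker (25 nM) in 10 mM Tris-HCl pH 8.0, 0.01% Tween 20, preincubated 15 min at RT with compound; Rhodamine110 peptide substrate 1.5 µM; fluorescence change over 15 min; 4-parameter Hill fit.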
% is set by controls: 0 for no effect and ±100 for the full control effect.

Row | Structure (SMILES) | activity change, negative = inhibition | outcome
1 | COc1ncc2cc(C(=O)Nc3cc(C(=O)NCc4cccc(Cl)c4)ccc3Cl)c(=O)[nH]c2n1 | -5.97% | 
2 | CC1(C)CC[C@]2(CO[C@@H]3O[C@H](CO)[C@@H](O)[C@H](O)[C@H]3O)[C@@H](O)C[C@]3(C)C(=CCC4[C@@]5(C)CC[C@H](O[C@@H]6O[C@H](CO[C@@H]7O[C@H](CO[C@@H]8OC[C@@H](O)[C@H](O)[C@H]8O)[C@@H](O)[C@H](O)[C@H]7O)[C@@H](O)[C@H](O)[C@H]6O)C(C)(C)C5CC[C@]43C)[C@@H]2C1 (some centres undefined) | -16.3% [at 15.1 µM] | 
3 | CCCN1CCC(c2cccc(S(C)(=O)=O)c2)CC1 |  | inactive
4 | CS(=O)(=O)NCC1CCC(Nc2nc3c(s2)CCSc2ccccc2-3)CC1 (centres undefined) | 22.3% | 
5 | O=C(/C=C/c1ccccc1)OC[C@]12O[C@H]1[C@@H](O)[C@@H]1C=CO[C@@H](O[C@@H]3O[C@H](CO)[C@@H](O)[C@H](O)[C@H]3O)[C@@H]12 | 20.6% [at 33.1 µM] | 
6 | CO/N=C(/C(=O)N[C@@H]1C(=O)N2C(C(=O)O)=C(Cn3ccc(=N)n3CCO)CS[C@H]12)c1csc(N)n1 |  | inactive
7 | NC(=O)[C@H]1CCS[C@@H]2C[C@]3(CCCN3C(=O)Cc3ccc(NC(=O)COc4ccc(Cl)cc4Cl)cc3)C(=O)N12 | 21.4% | 
8 | C[C@@H]1[C@H]2[C@H](O[C@@H]3O[C@H](CO)[C@@H](O)[C@H](O)[C@H]3O)OC=C(C(=O)O)[C@H]2C[C@@H]1O |  | inactive; activator [at 33.1 µM]
9 | CC1(C)CC[C@]2(C(=O)O[C@@H]3O[C@H](CO)[C@@H](O)[C@H](O)[C@H]3O)CC[C@]3(C)C(=CCC4[C@@]5(C)C[C@@H](O)[C@H](O)C(C)(C)C5[C@H](O)C[C@]43C)[C@@H]2[C@@H]1O (some centres undefined) | -7.24% [at 15.1 µM] | 
